Screening data as filed in PubChem.
L3MBTL1 inh: inhibitors of human L3MBTL1. Q9Y468. AID 485360. AlphaScreen L3MBTL1–H3K9me1 peptide binding. actives 0.66% (n = 230,000). Potency, µM (doses to about 57.1 µM), without a hit: top-dose activity, negative = inhibition, hits mostly inhibitors; further: on the % scale 0 is the no-effect control and ±100 the full control effect; nearly all actives have a fitted effect of over 60% in size
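AlphaScreen proximity signal between nickel-chelate acceptor and streptavidin donor beads (final 10 ug/mL) reports binding of 50 nM L3MBTL1 to 75 nM biotin-H3 K9me1 peptide; complex incubated with compounds 30 min at room temperature; cefsulodin titration as control.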
HP1b binding inh: blocks HP1-beta chromodomain binding to methylated histone tails | P83916 | AlphaScreen HP1-beta / biotin-H3K9me3 peptide binding | Potency, µM (highest dose often 114 µM), for the others: top-dose activity change, negative = inhibition, usual class: inhibitors | actives 0.56% (n = 390,000) | AID 540317; further: nearly all actives have a fitted effect of over 70% in size
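HP1-beta protein (50 nM final) preincubated 30 min at room temperature with biotinylated H3(1-18)K9me3 peptide (50 nM) in PBS pH 7.4, 0.01% Tween-20, then compound added for 30 min. AlphaScreen streptavidin donor/nickel chelate acceptor beads (10 ug/mL final), 30 min dark, luminescence read.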
G9a inh: inhibitors of human histone lysine methyltransferase G9a. Q96KQ7. G9a H3K9 monomethylation, AlphaScreen, 2 h. Potency, µM (doses to about 102 µM), inactives show at the top dose activity, negative = inhibition, hits mostly inhibitors. actives 8.8% (n = 350,000). AID 504332; further: on the % scale 0 is the no-effect control and ±100 the full control effect; nearly all actives have a fitted effect of over 75% in size
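Methyltransferase reactions run at room temperature for 2 h (20 nM enzyme, 500 nM biotin-H3K9 peptide, 20 uM SAM) after a 15 min compound preincubation; product detected by AlphaScreen beads and anti-H3K9me1 antibody.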
BAZ2B inh: BAZ2B (human) inhibition; Potency, µM (top dose mostly 114 µM), for the others: at the top dose activity change, negative = inhibition, most hits filed as inhibitors; Q9UIF8; AID 504333; AlphaScreen BAZ2B-H3K14Ac peptide displacement; actives 4.4% (n = 360,000); further: on the % scale 0 is the no-effect control and ±100 the full control effect; nearly all actives have a fitted effect of over 60% in size
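Inhibition is scored as reduced AlphaScreen emission. The BAZ2B/b-H3(5-23)K14Ac complex (50 nM each) in PBS pH 7.4, 0.01% Tween-20 meets compound (up to 110 uM) for 30 min at RT before bead addition.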
JMJD2A Tudor: JMJD2A Tudor domain (human) inhibition. AlphaScreen JMJD2A-Tudor / H3K4me3 peptide binding. AID 504339. O75164. Potency, µM (highest dose often 114 µM), for inactives: top-dose activity change, negative = inhibition, usual class: inhibitors. actives 4.4% (n = 390,000); further: on the % scale 0 is the no-effect control and ±100 the full control effect; nearly all actives have a fitted effect of over 50% in size
GLS inhibitor: glutaminase GLS (human) inhibition; GLS enzymatic activity, qHTS titration; Potency, µM (highest dose often 45.5 µM), inactives show top-dose activity change, negative = inhibition, most hits filed as inhibitors; actives 0.21% (n = 410,000); AID 624170; further: on the % scale 0 is the no-effect control and ±100 the full control effect
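Glutamate formation by hKGA was monitored fluorometrically using coupled glutamate oxidase, HRP and Amplex Red. Substrate was added as 1 mM L-glutamine solution; incubation was 30 min at RT after an initial read.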
Numbers without * were called inactive; u = inconclusive; x = no result given; [ ] = dose if it differs, or a comment. In the library only some 10% were active in any assay of this set; here they are far more common. The call rests on the fitted dose curve; in most records, active means well fitted curve in the direction sought with a large enough effect; inconclusive means small, poorly fitted or top-dose-only effect, or another doubt; inactive means no such curve, though single readings can be large; an effect the other way counts as inactive or inconclusive. Potency means the concentration at half of the fitted maximal effect.

SMILES	L3MBTL1 inh	HP1b binding inh	G9a inh	BAZ2B inh	JMJD2A Tudor	GLS inhibitor
CC(=O)c1ccc(NC(=O)c2ccccc2Sc2ncnc3sc(C)c(C)c23)cc1	-2%	20%	32µM*	-36%	-21%	6%
CCOCN(C(=O)Cn1cnc2cc(C)c(C)cc21)c1c(C)cccc1CC	x	24%	1%[59 µM]	-16%	-24%	6%
O=C1C(O)=CC(=C(c2ccccc2)c2ccccc2)c2ccccc21	x	13µM*	x	x	14µM*	5%
Cc1cc(C(=O)CN2C(=O)C(=O)N(Cc3ccccc3)C2=O)c(C)n1CC1COc2ccccc2O1 (stereo unspecified)	3%	12%	-2%	-13%	-23%	-13%
CC1=C/C(=C(/c2cc(C)c(O)c(Br)c2)c2ccccc2S(=O)(=O)O)C=C(Br)C1=O	x	32µM*	3%[2.33 µM]	18µM*	u	24%
COc1ccc(CC(C)N2CCN(c3cccc(C(F)(F)F)c3)CC2)cc1OC (stereo unspecified)	x	-3%	u	u	u	22%
Cc1cccc(CCn2c(=O)c3ccccc3n(Cc3cccc(F)c3)c2=O)c1	x	62%	62%[59 µM]	35%	36%	7%
c1ccc(Nc2cc(-c3ccoc3)ncn2)cc1	x	x	-15%[0.501 µM]	x	x	x
CC1=C(C(=O)Nc2ccccc2)C(c2ccccc2C)n2nc(SCC(=O)c3ccc(C)cc3)nc2N1 (stereo unspecified)	x	21%	14%[59 µM]	-5%	-20%	2%
COc1ccc(C(=O)C2CCCN(Cc3cccn3-c3ccc(Cl)cn3)C2)c(OC)c1 (stereo unspecified)	-9%	-16%	-19%	56µM*	-29%	-2%
CCN(CC)CCOc1ccc(C(O)(Cc2ccc(Cl)cc2)c2ccc(C)cc2)cc1 (stereo unspecified)	x	x	-29%[12.7 µM]	x	x	-7%
COc1cc(OC)c(N(C)C(=O)c2nn(C)c3c2CSc2ccccc2-3)cc1Cl	x	42%	u	5%	3%	0%
Nc1nnnn1/N=C/c1cc(Cl)cc(Cl)c1O	0%	16%	x	-3%	40µM*	10%
CCCC(C)c1nnc(NC(=O)C(=O)OCC)s1 (stereo unspecified)	-8%[11.4 µM]	u	u	56µM*	18µM*	-15%
Cc1cc(SCC(=O)N/N=C/c2ccc(O)c(O)c2)c(C)cc1Br	x	-6%	25µM*	u	-34%	60%
CCCn1cc(S(=O)(=O)c2ccc(Cl)cc2)c(=O)c2cc(OC)ccc21	x	20%	2%	u	22µM*	u
CCCCn1c2ccccc2c2nnc(SCC(=O)Nc3ccc(NC(C)=O)cc3)nc21	x	6%	u	-12%	u	-2%
CCC(C)NCCOCCSc1ccc(Cl)cc1 (stereo unspecified)	7%	u	8.9µM*	79µM*	3.5µM*	4%
CCCC(C)NC(=O)c1cc(C(=O)OC)cc([N+](=O)[O-])c1 (stereo unspecified)	5%	17%	-6%	4%	-1%	4%
COc1cc(/C=C(\C#N)C(=O)Nc2nnc(C(F)(F)F)s2)ccc1OCc1ccc(C(F)(F)F)cc1C(F)(F)F	x	x	8.4µM*	x	x	x
CN(C)CCN(C(=O)CCc1ccccc1)c1nc2c(F)cc(F)cc2s1	x	16%	50µM*	x	-27%	0%
CCc1ccccc1NC(=O)CSc1nc2n[nH]c(C)c2c(=N)n1-c1ccc(OC)cc1	23%	33%	10%[59 µM]	4%	-7%	11µM*
CN(C)c1ccc(NC(=O)CSC2=Nc3ccccc3C3=NC(CC(=O)NCc4ccccc4)C(=O)N23)cc1 (stereo unspecified)	x	10%	1.6µM*	-36%	u	4%
CCOc1ccc(N=C(NN)c2ccc3ccccc3n2)cc1	-23%	-1%[57 µM]	13µM*	40µM*	50µM*	0%
COc1ccc(CCn2c3c(c(=O)[nH]c2=S)CN(CC(C)C)CN3)cc1OC	x	35%	x	x	-5%	x
SMILES	L3MBTL1 inh	HP1b binding inh	G9a inh	BAZ2B inh	JMJD2A Tudor	GLS inhibitor
C(=N\Nc1ncnc2nc[nH]c12)/c1cccs1	-3%	32%	-27%	50µM*	u	12%
Cc1ccc(NC(=O)CN(C)C(=O)c2ccc(Cl)c([N+](=O)[O-])c2)cc1	-2%	9%	22µM*	1%	-18%	1%
COc1ccccc1N1C(=O)c2ccccc2C1=O	x	x	x	x	-31%	x
CCC(=O)N1CCN(c2ccc(NC(=O)COc3ccccc3Cl)cc2)CC1	x	26%	16µM*	-8%	-25%	21%
CS(=O)(=O)c1ccc2nc(N)sc2c1	-5%	26%	u	-4%	5%	-7%
CCOC(=O)CC1Sc2ccccc2NC1=S (stereo unspecified)	-17%	15%	45µM*	-33%	-8%	18%
O=C(CNC(=O)Cc1ccccc1)N=Nc1c(O)[nH]c2ccccc12	x	26%	-14%	-3%	-7%	-7%
CCC1CCCCN1CC(O)COCc1cccc(OC)c1 (stereo unspecified)	x	-8%	13%	-16%	-8%	-13%
Cc1c(N2C(=O)/C(=C\c3ccc(N(C)C)cc3)N(C)C2=S)c(=O)n(-c2ccccc2)n1C	-15%	u	40µM*	45µM*	u	17%
Nc1[nH]n(-c2ccccc2)c(=O)c1N=Nc1ccc2c(c1)OCO2	x	u	-110%[59 µM]	4µM*	10µM*	18%
COc1ccccc1NC(=O)Cn1cc(S(=O)(=O)Cc2ccccc2)c2ccccc21	x	8%	u	-27%	-23%	0%
C=CCn1c(=S)[nH]c2scc(-c3cccs3)c2c1=O	x	34%	-4%[59 µM]	-36%	-23%	3%
Cc1onc(-c2c(F)cccc2Cl)c1C(=O)ONC(=O)c1ccco1	x	29%	50µM*	-7%	40µM*	-8%
CN(C(=O)c1cnc(N2CCOCC2)c2ccccc12)c1ccccc1F	x	23%[57 µM]	-5%[59 µM]	3%	8%	7%
Cn1nc([N+](=O)[O-])nc1Oc1ccccc1	x	24%	-50%[2.33 µM]	-1%	2%	-3%
